Results as given in PubChem BioAssay (EPA / NIEHS).
Activity calls are given as the source filed them. How the source made its calls: active means hit-call score of the fitted dose curve at least 0.9, where 1 is the maximum; inactive means score below 0.9.

How the values were obtained:
Settings in all cases: mRNA level, 48 h; actives raise or lower the signal
[1] = read-out: Glutathione S-Transferase (GSTA2), GSTA2 (gene 2939); assay: LTEA_HepaRG_GSTA2: Life Technologies and Expression Analysis (LTEA) Assay for Glutathione S-Transferase (GSTA2) using HepaRG (AID 2283497)
How it was run: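 Human HepaRG cells, plated 48 h, then exposed in serum-free induction medium for 48 h to eight half-log concentrations up to 100 uM in 0.5% DMSO, duplicate. GSTA2 mRNA by qRT-PCR, normalized to ACTB/GAPDH/POLR2A; bidirectional fit versus DMSO.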

[2] = read-out: Glutamate-cysteine ligase catalytic (GCLC), GCLC (gene 2729); assay: LTEA_HepaRG_GCLC: Life Technologies and Expression Analysis (LTEA) Assay for Glutamate-cysteine ligase catalytic (GCLC) using HepaRG (AID 2283498)
How it was run: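 Differentiated human HepaRG cells, plated 48 h then switched to serum-free induction medium, were exposed in duplicate for 48 h to 8 half-log concentrations topping at 100 uM in 0.5% DMSO. GCLC mRNA was quantified by qRT-PCR against ACTB, GAPDH and POLR2A.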

[3] = read-out: growth arrest and DNA damage 45 (GADD45G), GADD45G (gene 10912); assay: LTEA_HepaRG_GADD45G: Life Technologies and Expression Analysis (LTEA) Assay for growth arrest and DNA damage 45 (GADD45G) using HepaRG (AID 2283499)
How it was run: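 Concentration-response in HepaRG: 48 h dosing, 0.5% DMSO, highest level 100 uM. GADD45G expression by qRT-PCR, normalised to endogenous controls; bidirectional fit to DMSO.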

[4] = read-out: Glutamate-cysteine ligase regulatory (GCLM), GCLM (gene 2730); assay: LTEA_HepaRG_GCLM: Life Technologies and Expression Analysis (LTEA) Assay for Glutamate-cysteine ligase regulatory (GCLM) using HepaRG (AID 2283500)
How it was run: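 Human liver HepaRG cultures receive test chemicals for 48 hours at up to 100 uM in 0.5% DMSO. GCLM expression is measured by qRT-PCR and analysed for increases or decreases against vehicle.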

[5] = read-out: Glutathione S-transferase M3 (GSTM3), GSTM3 (gene 2947); assay: LTEA_HepaRG_GSTM3: Life Technologies and Expression Analysis (LTEA) Assay for Glutathione S-transferase M3 (GSTM3) using HepaRG (AID 2283501)
How it was run: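 Expression of GSTM3 is determined by qRT-PCR in human liver HepaRG cells treated 48 h with an 8-point half-log range from 100 uM in 0.5% DMSO.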

[6] = read-out: Heat shock 70 kDa protein 1 (HSPA1A), gene 3303; assay: LTEA_HepaRG_HSPA1A: Life Technologies and Expression Analysis (LTEA) Assay for Heat shock 70 kDa protein 1 (HSPA1A) using HepaRG (AID 2283502)
How it was run: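 HSPA1A induction in human HepaRG liver cells is measured after 48 h of chemical treatment (100 uM maximum, 0.5% DMSO vehicle). Expression comes from qRT-PCR normalized to endogenous controls.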

[7] = read-out: Hypoxia-inducible factor 1-alpha (Homo sapiens) (UniProt Q16665); assay: LTEA_HepaRG_HIF1A: Life Technologies and Expression Analysis (LTEA) Assay for Hypoxia-inducible factor 1 (HIF1A) Trancription factor using HepaRG (AID 2283503)
How it was run: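 HepaRG, 48 h exposure, 8-pt half-log series from 100 uM, 0.5% DMSO vehicle, duplicates. Readout: HIF1A transcript by qRT-PCR (Fluidigm array), housekeeping-normalised. Bidirectional curve fit vs DMSO baseline.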

[8] = read-out: 3-Hydroxy-3-Methylglutaryl-CoA Synthase 2 (HMGCS2), HMGCS2 (gene 3158); assay: LTEA_HepaRG_HMGCS2: Life Technologies and Expression Analysis (LTEA) Assay for 3-Hydroxy-3-Methylglutaryl-CoA Synthase 2 (HMGCS2) using HepaRG (AID 2283504)
How it was run: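 This steatosis marker was read as HMGCS2 mRNA change in HepaRG cells treated 48 h with up to 100 uM chemical. Normalisation used housekeeping genes; activity in either direction was fitted relative to 0.5% DMSO vehicle.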

[9] = read-out: Insulin Like Growth Factor 1 (IGF1), IGF1 (gene 3479); assay: LTEA_HepaRG_IGF1: Life Technologies and Expression Analysis (LTEA) Assay for Insulin Like Growth Factor 1 (IGF1) using HepaRG (AID 2283506)
How it was run: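 Using human HepaRG liver cells, IGF1 transcript induction or suppression is measured 48 h after dosing across eight concentrations capped at 100 uM. Values derive from bidirectional concentration-response fitting with DMSO as baseline.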

[10] = read-out: Intercellular Adhesion Molecule 1 (ICAM1), ICAM1 (gene 3383); assay: LTEA_HepaRG_ICAM1: Life Technologies and Expression Analysis (LTEA) Assay for Intercellular Adhesion Molecule 1 (ICAM1) using HepaRG (AID 2283507)
How it was run: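 Using the human liver line HepaRG, compounds are tested in duplicate over 48 h at concentrations up to 100 uM. Expression is determined by TaqMan qRT-PCR, normalized to endogenous controls, and analysed relative to 0.5% DMSO vehicle.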

[11] = read-out: Insulin-like growth factor-binding protein 1 (IGFBP1), IGFBP1 (gene 3484); assay: LTEA_HepaRG_IGFBP1: Life Technologies and Expression Analysis (LTEA) Assay for Insulin-like growth factor-binding protein 1 (IGFBP1) using HepaRG (AID 2283508)
How it was run: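 HepaRG, 48 h, 8 conc. (max 100 uM, half-log), duplicates, 0.5% DMSO. Readout: TaqMan qRT-PCR, ACTB/GAPDH/POLR2A normalisation. Fit: bidirectional vs DMSO.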

[12] = read-out: Interleukin 6 (IL6), IL6 (gene 3569); assay: LTEA_HepaRG_IL6: Life Technologies and Expression Analysis (LTEA) Assay for Interleukin 6 (IL6) using HepaRG (AID 2283509)
How it was run: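 Differentiated human HepaRG cells, plated 48 h then switched to serum-free induction medium, were exposed in duplicate for 48 h to eight half-log concentrations up to 100 uM in 0.5% DMSO. IL6 mRNA measured by qRT-PCR, normalized to ACTB/GAPDH/POLR2A.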

[13] = read-out: Interleukin 6 Receptor (IL6R), IL6R (gene 3570); assay: LTEA_HepaRG_IL6R: Life Technologies and Expression Analysis (LTEA) Assay for Interleukin 6 Receptor (IL6R) using HepaRG (AID 2283510)
How it was run: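 Concentration-response in human liver HepaRG cells: eight concentrations from 100 uM downward by half-logs, 48 h exposure, 0.5% DMSO vehicle. IL6R mRNA change measured by qRT-PCR and fitted in both directions relative to vehicle.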

[14] = read-out: Potassium channel subfamily K member 1 (KCNK1), KCNK1 (gene 3775); assay: LTEA_HepaRG_KCNK1: Life Technologies and Expression Analysis (LTEA) Assay for Potassium channel subfamily K member 1 (KCNK1) using HepaRG (AID 2283511)
How it was run: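 Differentiated human HepaRG cells in serum-free induction medium were exposed in duplicate for 48 h to 8 half-log concentrations up to 100 uM in 0.5% DMSO. KCNK1 mRNA was measured by TaqMan qRT-PCR, normalized to ACTB, GAPDH and POLR2A, and fitted bidirectionally versus DMSO.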

[15] = read-out: Keratin 19 (KRT19), KRT19 (gene 3880); assay: LTEA_HepaRG_KRT19: Life Technologies and Expression Analysis (LTEA) Assay for Keratin 19 (KRT19) using HepaRG (AID 2283512)
How it was run: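 Readout is qRT-PCR of KRT19 mRNA, normalized to ACTB, GAPDH and POLR2A, from HepaRG cells treated 48 h with eight-point half-log dilutions topping at 100 uM. Activity in either direction is scored relative to 0.5% DMSO vehicle.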

[16] = read-out: JUN Transcription Factor, JUN (gene 3725); assay: LTEA_HepaRG_JUN: Life Technologies and Expression Analysis (LTEA) Assay for JUN Transcription Factor using HepaRG (AID 2283513)
How it was run: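 Human HepaRG liver cells receive test chemicals in 0.5% DMSO for 48 h across an eight-point range topping at 100 uM. Expression changes in JUN are scored in both directions against the DMSO vehicle.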

[17] = read-out: Lipase C (LIPC), LIPC (gene 3990); assay: LTEA_HepaRG_LIPC: Life Technologies and Expression Analysis (LTEA) Assay for Lipase C (LIPC) using HepaRG (AID 2283514)
How it was run: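 Differentiated human HepaRG cells in serum-free induction medium were exposed in duplicate for 48 h to eight concentrations (top 100 uM, half-log steps, 0.5% DMSO). LIPC mRNA was quantified by TaqMan qRT-PCR, normalized to ACTB, GAPDH and POLR2A, with bidirectional fitting versus DMSO.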

[18] = read-out: Lipoprotein lipase (LPL), LPL (gene 4023); assay: LTEA_HepaRG_LPL: Life Technologies and Expression Analysis (LTEA) Assay for Lipoprotein lipase (LPL) using HepaRG (AID 2283515)
How it was run: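 Differentiated human HepaRG cells in serum-free induction medium were exposed in duplicate for 48 h to eight half-log concentrations (top 100 uM) in 0.5% DMSO. LPL mRNA was quantified by TaqMan qRT-PCR, normalized to ACTB, GAPDH and POLR2A.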

[19] = read-out: MicroRNA 122 (MIR122), gene 406906; assay: LTEA_HepaRG_MIR122: Life Technologies and Expression Analysis (LTEA) Assay for MicroRNA 122 (MIR122) using HepaRG (AID 2283516); further: the transcript read is the microRNA miR-122
How it was run: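 HepaRG, 48 h exposure, 8-pt half-log from 100 uM, 0.5% DMSO; TaqMan qRT-PCR; bidirectional fit vs DMSO.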

HGF (gene 3082) = assay: LTEA_HepaRG_HGF: Life Technologies and Expression Analysis (LTEA) Assay for Hepatocyte Growth Facto (HGF) using HepaRG (AID 2283505)
How it was run: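 Using HepaRG monolayers kept in 0.5% DMSO, chemicals were tested in duplicate over eight half-log concentrations from 100 uM for 48 h. Endpoint: HGF mRNA change relative to DMSO, normalized to ACTB/GAPDH/POLR2A.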

Measured: AC50

Hypoxia-inducible factor 1-alpha (Homo sapiens), sequence (Q16665 whole entry, looked up): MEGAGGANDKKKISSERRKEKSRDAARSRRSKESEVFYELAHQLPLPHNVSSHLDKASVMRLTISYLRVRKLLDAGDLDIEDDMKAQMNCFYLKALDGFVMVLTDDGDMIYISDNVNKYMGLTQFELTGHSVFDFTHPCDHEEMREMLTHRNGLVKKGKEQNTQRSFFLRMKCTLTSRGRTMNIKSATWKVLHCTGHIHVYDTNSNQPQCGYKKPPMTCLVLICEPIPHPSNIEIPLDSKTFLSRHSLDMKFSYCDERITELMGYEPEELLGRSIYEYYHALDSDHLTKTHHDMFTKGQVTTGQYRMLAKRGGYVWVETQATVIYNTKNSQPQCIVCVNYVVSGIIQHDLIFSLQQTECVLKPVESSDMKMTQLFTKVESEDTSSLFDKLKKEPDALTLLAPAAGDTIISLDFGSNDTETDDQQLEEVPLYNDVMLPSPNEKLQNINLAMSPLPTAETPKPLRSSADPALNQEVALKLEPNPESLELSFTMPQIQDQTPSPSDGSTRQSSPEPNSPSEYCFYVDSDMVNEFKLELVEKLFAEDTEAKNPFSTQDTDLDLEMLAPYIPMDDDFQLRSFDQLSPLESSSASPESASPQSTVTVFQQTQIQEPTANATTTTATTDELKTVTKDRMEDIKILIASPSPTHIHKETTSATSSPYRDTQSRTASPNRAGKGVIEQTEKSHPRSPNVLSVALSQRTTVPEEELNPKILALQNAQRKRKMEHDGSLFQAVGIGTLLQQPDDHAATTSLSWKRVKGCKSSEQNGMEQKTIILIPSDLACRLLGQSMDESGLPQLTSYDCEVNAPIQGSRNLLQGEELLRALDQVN

COC(=O)c1ccc(O)cc1
not listed: HGF (gene 3082)
inactive: all other assays above

OC[C@@H](O)[C@@H](O)[C@H](O)[C@H](O)CO
not listed: HGF (gene 3082)
inactive: all other assays above

CCCCCCCCCCCCCCCCCC(=O)O
not listed: HGF (gene 3082)
inactive: all other assays above

COCCOC[C@H](CC1(C(=O)NC2CCC(C(=O)O)CC2)CCCC1)C(=O)Oc1ccc2c(c1)CCC2 (some centres undefined)
not listed: [3]
inactive: all other assays above

Cc1cccc(C)c1O
not listed: HGF (gene 3082)
inactive: all other assays above

CC(CO)OC(C)CO (centres undefined) (tested in a mixture with another compound)
not listed: [3] | [19]
inactive: all other assays above

C[Si]1(C)O[Si](C)(C)O[Si](C)(C)O[Si](C)(C)O1
not listed: [19]
inactive: all other assays above

CCNc1cccc(C)c1
not listed: [3] | [19]
inactive: all other assays above

CCCCCCCCCCO
not listed: [3] | [19]
inactive: all other assays above

Nc1ccc(S(=O)(=O)c2ccc(N)cc2)cc1
not listed: [7] | [19] | HGF (gene 3082)
inactive: all other assays above

COc1ccc(C)cc1N
not listed: [19]
inactive: all other assays above

C=CCc1ccc(O)c(OC)c1
not listed: HGF (gene 3082)
inactive: all other assays above

CCCCCC(=O)O
not listed: HGF (gene 3082)
inactive: all other assays above

CCOC(=O)C(C)(C)Oc1ccc(Cl)cc1
active: [8] 9.92 µM
not listed: [7] | [19] | HGF (gene 3082)
inactive: all other assays above
